The record followed here is PubChem BioAssay AID1259374 (The Scripps Research Institute Molecular Screening Center, 2018).

The structures appear in SMILES notation. Hit rate of the full screen: of about 650,000 compounds, about 5,900 (0.91%) were called active. Many of the other results were omitted from the sample, so actives are more common in it than they were. Values without a mark were called inactive. Cut-off read from the data, not from the text of the source: active = inhibition above about 50%; inactive = the rest.

Sequence of Microphthalmia-associated transcription factor (Homo sapiens) (O75030 whole entry, looked up): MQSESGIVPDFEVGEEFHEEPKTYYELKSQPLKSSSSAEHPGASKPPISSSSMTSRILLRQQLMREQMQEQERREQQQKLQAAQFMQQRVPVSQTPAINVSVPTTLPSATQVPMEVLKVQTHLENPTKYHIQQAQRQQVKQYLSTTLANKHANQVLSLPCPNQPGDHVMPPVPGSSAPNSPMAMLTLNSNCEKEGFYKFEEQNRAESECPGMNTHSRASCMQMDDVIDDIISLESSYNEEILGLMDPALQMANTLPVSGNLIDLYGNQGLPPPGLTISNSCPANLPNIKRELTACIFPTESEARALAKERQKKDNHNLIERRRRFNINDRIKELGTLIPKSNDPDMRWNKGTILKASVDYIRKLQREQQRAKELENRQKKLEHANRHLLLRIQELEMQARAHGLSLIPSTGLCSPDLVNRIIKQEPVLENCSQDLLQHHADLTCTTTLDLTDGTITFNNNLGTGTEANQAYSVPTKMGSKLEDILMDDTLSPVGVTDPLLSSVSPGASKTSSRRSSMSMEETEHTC

This assay has as its target Microphthalmia-associated transcription factor (Homo sapiens) (UniProt O75030). As to the kind of experiment: MITF inhibitors, primary screen, biochemical, AlphaScreen, human (AID 1259374).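 Note: 0% = vehicle wells with protein.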 To be noted: AlphaScreen MITF homodimerization, bead proximity signal; at 2.6 µM; active compounds read high. For orientation: In Alpha technology, singlet oxygen from a donor bead excites a nearby acceptor bead.
As for `Cc1nnc2n1NC(c1ccc(F)cc1)C(C(=O)Nc1ccccc1C(F)(F)F)S2` (centres undefined), the inhibition is -7.82%. With `NC(=O)c1ccccc1NC(=O)CCl` the figure was 0.34%; with `Cc1cc(NC(=O)c2ccc(N(C)C)cc2)no1`, 7.76%. With `Cn1c(C(=O)O)c(CC(=O)NCc2ccc(F)cc2)c2ccccc21` the figure was 63.1% (active); with `COC(=O)c1ccccc1NC1=C/C(=N/S(=O)(=O)c2ccccc2)c2ccccc2C1=O`, 23.4%; with `COc1cccc(/C=N/Nc2nc(=O)[nH]nc2C)c1OC`, 35%. Next, `O=C(NNC(=O)c1cc([N+](=O)[O-])ccc1Cl)c1cccc(Cl)c1`: -0.55%; `CC(=O)Nc1cc(C(=O)NCCN2CCOCC2)cc(-n2ncc3cc(Nc4c(Cl)cccc4Cl)ccc32)c1`: -3%; `COc1cc(C(=O)/C(=C/c2ccccc2F)c2nc3ccccc3o2)cc(OC)c1OC`: 5.52%. For the compound `COc1cc([N+](=O)[O-])ccc1NC(=O)/C=C/c1ccc(F)cc1`, the inhibition was 0.43%. Next, `Cc1cccc(OCCN2CCNCC2)c1C`: 73.1% (active); `O=C(Nc1ccc(C(=O)N2CCCCC2)cc1)c1cccc(I)c1`: -4.21%; `COc1ccccc1CNC(=O)c1ccccc1Br`: 7.79%. With `Cc1nc2sc(C(c3ccco3)N3CCC4(CC3)OCCO4)c(O)n2n1` (centres undefined) the figure was 13.4%; with `CCN(C(=O)Cc1nc(N)n[nH]1)C1(C(=O)Nc2ccc(C)cc2)CCCCC1`, 63% (active); with `CCOc1ccc(CN2CCN(Cc3ccc(OCC)cc3)C(CCO)C2)cc1` (centres undefined), 8.91%. Regarding `O=C(CC1OC(=O)c2ccccc21)OCC(=O)c1ccc(F)cc1` (centres undefined), the inhibition is 18.3%. Next, `O=C(N/N=C/c1cc(Br)ccc1O)c1cc(-c2cccs2)[nH]n1`: 17.6%; `O=C(CC1(c2ccccc2F)CC(=O)N(C2CCCCC2)C1=O)N1CCOCC1` (centres undefined): -8.12%; `N#Cc1ccc(OCC(=O)Nc2ccccc2Cl)cc1`: 12.2%.

`CC1CCC2C(=O)N(C(CC(=O)O)c3ccco3)C(=O)C2C1` (centres undefined): the inhibition is 32.9%.

`CCOc1ccc(C(=O)Nc2cccc(-c3nc4cc(C)cc(C)c4o3)c2)cc1[N+](=O)[O-]`: the inhibition is 8.35%. With `COc1ccc(C(=O)N2CCN(Cc3ccccc3C(F)(F)F)CC2)cc1OC` the figure was 83.3% (active). With `Cn1c(N)c(C(=O)CSc2ncnc3nc[nH]c23)c(=O)n(C)c1=O` the figure was 10.9%; with `Cc1cc(C)c(NS(=O)(=O)c2ccc3c(c2)n(C)c(=O)c(=O)n3C)c(C)c1`, 4.25%; with `O=C(NNC(=O)c1ccccn1)NC12CC3CC(CC(C3)C1)C2`, 5.98%. Next, `COc1ccccc1NC(=O)Cn1cnc2sc(C(=O)Nc3nc4ccc(Br)cc4s3)c(C)c2c1=O`: 17.9%. In the case of `O=C(O)C1Nc2ccc(Cl)cc2C2C=CCC12` (centres undefined), the inhibition was 77% (active). Next, `C=CCC1(CC=C)CCCN1C(=O)CC1C(=O)NCCN1Cc1ccccc1C` (centres undefined): 5.18%; `O=C(C1CCN(Cc2nc3ccccc3[nH]2)CC1)N1CCN(c2ccc(Cl)nn2)CC1`: -4.97%; `Cc1ccc(OCC(=O)N2CCC(C(=O)O)CC2)cc1C`: 6.47%. Regarding `CC(C)NC(=O)NC(=O)COC(=O)c1ccc(Cl)c(S(N)(=O)=O)c1`, the inhibition was 0.26%. Consider `CCC(C)NCC(=O)Nc1cccc(C)c1C` (centres undefined), for which the inhibition is -0.21%.

In the case of `c1ccc(-c2cc(NCCCn3ccnc3)nc(-c3ccccn3)n2)nc1`, the inhibition was 115% (active). Next, `CC(C)Oc1ccccc1/C=C(\C#N)C(=O)Nc1ccccc1`: -0.06%; `NC(=O)c1ccc(N=Cc2cccc(O)c2O)cc1`: 25.2%. As to `Cc1ccc(NC(=O)C2C3NC(=S)N(c4ccc(F)cc4)C2(C)Oc2ccc(Br)cc23)c(C)c1` (centres undefined), the inhibition is 8.95%. `Clc1cccc(CN2CCN(c3ccccn3)CC2)c1`: the inhibition was 50.1%. With `COC(=O)C1(C)NC(c2ccc(C)cc2)C2C(=O)N(c3ccc(C)cc3)C(=O)C21` (centres undefined), the inhibition is 10.8%. Regarding `CCc1nnc(NC(=O)CSc2nnc(-c3ccccn3)n2-c2ccccc2C)s1`, the inhibition was 1.39%. Turning to `Cc1cc(C)cc(N(CC(=O)NC2CCCC2)C(=O)CCC(=O)Nc2cc(C)on2)c1`, the inhibition is 5.39%. As to `O=C(c1ccccc1)N1CCN(C2CCCC2)CC1`, the inhibition was 52.8% (active).

As to `C=CCNCCOCCOc1cc(C)ccc1C(C)(C)C`, the inhibition is 65.6% (active).

Turning to `CSc1ccccc1C(=O)NCc1c(C)ncc2c1CCN(C(=O)c1cc(C)oc1C)C2`, the inhibition is 12.3%. With `COc1cc(CN2CCN(Cc3ccc(Cl)cc3)CC2)c([N+](=O)[O-])cc1OC` the figure was 65.5% (active). For the compound `CC(C)c1ccc(C2/C(=C(/O)c3ccccc3)C(=O)C(=O)N2CCN(C)C)cc1` (centres undefined), the inhibition is 57.4% (active). For `O=C(CCN1C(=O)C2CCCCC2C1=O)N1CCc2c(nc(N3CCCC3)[nH]c2=O)C1` (centres undefined), the inhibition was -0.41%.

`NS(=O)(=O)c1cccc(NC(=O)COc2ncnc3sc(-c4ccccc4)cc23)c1`: the inhibition is 51.8% (active). With `c1cncc(CCNc2ccc3ncc(-c4cccc5ccccc45)n3n2)c1` the figure was -3.61%. On to `C=CCc1cc(C)ccc1OCCCn1ccnc1`, for which the inhibition was 64.5% (active). Next, `COC(=O)C1(C)NC(c2ccccc2OC)C2C(=O)N(c3ccccc3)C(=O)C21` (centres undefined): 17.7%; `C=CCn1c(C)c(/C=c2/sc3n(c2=O)C(c2ccc(OC)c(Br)c2)C(C(=O)OCC)=C(C)N=3)c2ccccc21` (centres undefined): -0.97%. With `N#CC1=C(N)Oc2n[nH]c(-c3ccccc3)c2C1c1cc(Cl)cc(Cl)c1OC(=O)N1CCOCC1` (centres undefined) the figure was 1.7%; with `Cc1ccc(N2CCN(Cc3cccnc3)CC2)cc1`, 9.13%. Take `O=C(CCCn1c(SCC(=O)c2ccc(Cl)c(Cl)c2)nc2ccsc2c1=O)NCCc1ccccc1`: the inhibition is 2.74%.

For the compound `Clc1cccc(CN2CCN(C3CCN(Cc4ccccc4)CC3)CC2)c1`, the inhibition is 23.2%.

For the compound `COc1cc(C=O)ccc1OCC(=O)c1ccc(C)c(C)c1`, the inhibition is 11.1%. Next, `CC(C)(C)NCCOCCOc1ccc(I)cc1`: 40.6%; `C/C(=N\Nc1nc(C(C)(C)C)cs1)c1ccccc1O`: 6.2%.

One may read the inhibition as the change of the read-out against control, counted positive when it falls.
